In ChEMBL document CHEMBL2218924, “A broad activity screen in support of a chemogenomic map for kinase signalling research and drug discovery” (Biochem J, 2013):

Experiments:
[1] = molecular target: MAP kinase-activated protein kinase 2 (Homo sapiens) (UniProt P49137); conditions: at 10 µM
[2] = molecular target: MAP kinase-activated protein kinase 3 (Homo sapiens) (UniProt Q16644); conditions: at 10 µM
[3] = molecular target: Serine/threonine-protein kinase MARK1 (Homo sapiens) (UniProt Q9P0L2); conditions: at 1 µM
[4] = molecular target: Serine/threonine-protein kinase MARK1 (Homo sapiens) (UniProt Q9P0L2); conditions: at 10 µM
[5] = molecular target: Dual specificity mitogen-activated protein kinase kinase 1 (Homo sapiens) (UniProt Q02750); conditions: at 1 µM
[6] = molecular target: Dual specificity mitogen-activated protein kinase kinase 1 (Homo sapiens) (UniProt Q02750); conditions: at 10 µM
[7] = molecular target: Maternal embryonic leucine zipper kinase (Homo sapiens) (UniProt Q14680); conditions: at 1 µM
[8] = molecular target: Maternal embryonic leucine zipper kinase (Homo sapiens) (UniProt Q14680); conditions: at 10 µM
[9] = molecular target: Misshapen-like kinase 1 (Homo sapiens) (UniProt Q8N4C8); conditions: at 1 µM
[10] = molecular target: Misshapen-like kinase 1 (Homo sapiens) (UniProt Q8N4C8); conditions: at 10 µM
[11] = molecular target: T1, Dual specificity mitogen-activated protein kinase kinase 6 (Homo sapiens) (UniProt P52564); conditions: at 1 µM
T1 sequence (whole entry): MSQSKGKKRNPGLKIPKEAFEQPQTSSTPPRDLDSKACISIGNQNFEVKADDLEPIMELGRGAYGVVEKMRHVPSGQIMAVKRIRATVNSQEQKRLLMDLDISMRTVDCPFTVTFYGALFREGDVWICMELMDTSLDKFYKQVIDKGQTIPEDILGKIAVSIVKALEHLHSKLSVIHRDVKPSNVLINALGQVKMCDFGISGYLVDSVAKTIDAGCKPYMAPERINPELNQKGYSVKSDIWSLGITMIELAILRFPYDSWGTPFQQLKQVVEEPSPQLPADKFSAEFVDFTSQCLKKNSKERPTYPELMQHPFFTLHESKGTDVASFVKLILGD

[12] = molecular target: T1, Dual specificity mitogen-activated protein kinase kinase 6 (Homo sapiens); conditions: at 10 µM
[13] = molecular target: T2, Dual specificity mitogen-activated protein kinase kinase 7 (Homo sapiens) (UniProt O14733); conditions: at 1 µM
T2 sequence (whole entry): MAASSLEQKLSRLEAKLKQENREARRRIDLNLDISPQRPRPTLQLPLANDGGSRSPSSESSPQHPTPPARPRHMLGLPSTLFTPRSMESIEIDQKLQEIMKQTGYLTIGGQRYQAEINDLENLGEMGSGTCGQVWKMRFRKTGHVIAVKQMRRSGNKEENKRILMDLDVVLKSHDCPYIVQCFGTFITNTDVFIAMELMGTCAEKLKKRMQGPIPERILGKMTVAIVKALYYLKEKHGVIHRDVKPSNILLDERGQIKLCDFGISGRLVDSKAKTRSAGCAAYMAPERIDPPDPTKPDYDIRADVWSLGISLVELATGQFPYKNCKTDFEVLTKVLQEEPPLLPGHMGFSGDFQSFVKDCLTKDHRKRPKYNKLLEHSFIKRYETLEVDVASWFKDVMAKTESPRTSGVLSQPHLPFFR

[14] = molecular target: T2, Dual specificity mitogen-activated protein kinase kinase 7 (Homo sapiens); conditions: at 10 µM
[15] = molecular target: Myosin light chain kinase, smooth muscle (Homo sapiens) (UniProt Q15746); conditions: at 1 µM
[16] = molecular target: Myosin light chain kinase, smooth muscle (Homo sapiens) (UniProt Q15746); conditions: at 10 µM
[17] = molecular target: Mitogen-activated protein kinase kinase kinase 9 (Homo sapiens) (UniProt P80192); conditions: at 1 µM
[18] = molecular target: Mitogen-activated protein kinase kinase kinase 9 (Homo sapiens) (UniProt P80192); conditions: at 10 µM
[19] = molecular target: Serine/threonine-protein kinase MRCK alpha (Homo sapiens) (UniProt Q5VT25); conditions: at 1 µM
[20] = molecular target: Serine/threonine-protein kinase MRCK alpha (Homo sapiens) (UniProt Q5VT25); conditions: at 10 µM

Chain of Dual specificity mitogen-activated protein kinase kinase 1 (Homo sapiens) (Q02750 whole entry): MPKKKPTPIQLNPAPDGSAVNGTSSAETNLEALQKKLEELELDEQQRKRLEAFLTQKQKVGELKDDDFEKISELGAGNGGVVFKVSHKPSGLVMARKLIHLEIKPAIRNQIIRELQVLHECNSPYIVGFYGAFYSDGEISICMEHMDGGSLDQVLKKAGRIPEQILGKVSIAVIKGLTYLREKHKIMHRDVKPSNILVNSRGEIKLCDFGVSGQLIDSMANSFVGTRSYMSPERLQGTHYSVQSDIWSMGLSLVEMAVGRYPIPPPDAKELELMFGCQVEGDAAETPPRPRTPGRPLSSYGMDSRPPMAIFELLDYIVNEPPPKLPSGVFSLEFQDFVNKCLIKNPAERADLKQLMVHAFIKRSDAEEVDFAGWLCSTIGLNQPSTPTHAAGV
Chain of Myosin light chain kinase, smooth muscle (Homo sapiens) (Q15746 whole entry): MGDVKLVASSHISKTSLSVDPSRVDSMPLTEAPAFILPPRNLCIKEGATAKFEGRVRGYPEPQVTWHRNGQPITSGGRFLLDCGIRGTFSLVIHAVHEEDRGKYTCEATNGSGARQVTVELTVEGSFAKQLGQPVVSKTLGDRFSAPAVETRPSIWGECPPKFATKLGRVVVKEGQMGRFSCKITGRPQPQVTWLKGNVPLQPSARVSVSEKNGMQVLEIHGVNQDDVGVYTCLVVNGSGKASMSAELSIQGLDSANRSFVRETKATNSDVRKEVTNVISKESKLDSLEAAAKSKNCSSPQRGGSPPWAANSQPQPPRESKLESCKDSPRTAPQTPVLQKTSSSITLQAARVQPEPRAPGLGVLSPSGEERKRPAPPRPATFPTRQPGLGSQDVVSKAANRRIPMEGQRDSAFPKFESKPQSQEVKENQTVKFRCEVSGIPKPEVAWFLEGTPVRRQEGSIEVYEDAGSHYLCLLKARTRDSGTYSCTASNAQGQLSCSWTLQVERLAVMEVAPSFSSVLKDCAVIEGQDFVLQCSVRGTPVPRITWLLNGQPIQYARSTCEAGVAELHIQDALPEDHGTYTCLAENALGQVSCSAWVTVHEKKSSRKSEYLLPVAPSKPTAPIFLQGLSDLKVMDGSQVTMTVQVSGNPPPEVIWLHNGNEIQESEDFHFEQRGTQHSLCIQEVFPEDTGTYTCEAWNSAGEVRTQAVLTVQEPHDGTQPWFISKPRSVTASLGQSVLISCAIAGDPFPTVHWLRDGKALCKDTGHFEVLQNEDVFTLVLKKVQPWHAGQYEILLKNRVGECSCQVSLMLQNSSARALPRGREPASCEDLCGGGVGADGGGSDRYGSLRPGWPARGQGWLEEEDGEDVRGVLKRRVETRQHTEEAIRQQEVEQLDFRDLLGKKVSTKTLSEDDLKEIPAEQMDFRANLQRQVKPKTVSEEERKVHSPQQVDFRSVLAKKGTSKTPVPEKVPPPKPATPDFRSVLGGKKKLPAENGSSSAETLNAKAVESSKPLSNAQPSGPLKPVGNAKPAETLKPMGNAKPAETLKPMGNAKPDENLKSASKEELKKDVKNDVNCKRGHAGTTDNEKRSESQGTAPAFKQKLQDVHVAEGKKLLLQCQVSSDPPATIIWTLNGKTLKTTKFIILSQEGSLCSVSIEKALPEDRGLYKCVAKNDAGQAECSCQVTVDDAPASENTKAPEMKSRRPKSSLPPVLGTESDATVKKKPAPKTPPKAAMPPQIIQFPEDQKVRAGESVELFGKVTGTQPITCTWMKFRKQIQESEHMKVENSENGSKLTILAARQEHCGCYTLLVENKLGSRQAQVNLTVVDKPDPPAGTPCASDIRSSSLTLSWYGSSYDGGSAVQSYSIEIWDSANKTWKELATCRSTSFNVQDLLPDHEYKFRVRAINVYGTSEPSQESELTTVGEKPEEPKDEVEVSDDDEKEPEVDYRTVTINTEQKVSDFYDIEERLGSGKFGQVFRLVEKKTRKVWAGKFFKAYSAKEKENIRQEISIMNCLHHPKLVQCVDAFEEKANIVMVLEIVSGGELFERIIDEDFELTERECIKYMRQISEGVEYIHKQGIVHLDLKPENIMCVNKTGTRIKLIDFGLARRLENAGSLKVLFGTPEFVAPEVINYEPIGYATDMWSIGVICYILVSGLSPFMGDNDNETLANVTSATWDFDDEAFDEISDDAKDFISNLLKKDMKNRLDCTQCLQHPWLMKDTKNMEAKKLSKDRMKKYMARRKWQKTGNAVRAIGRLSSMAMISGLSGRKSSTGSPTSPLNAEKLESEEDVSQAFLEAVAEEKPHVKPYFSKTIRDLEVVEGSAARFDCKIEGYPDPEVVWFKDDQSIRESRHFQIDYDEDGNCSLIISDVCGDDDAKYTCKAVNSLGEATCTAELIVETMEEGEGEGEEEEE
Chain of MAP kinase-activated protein kinase 2 (Homo sapiens) (P49137 whole entry, looked up): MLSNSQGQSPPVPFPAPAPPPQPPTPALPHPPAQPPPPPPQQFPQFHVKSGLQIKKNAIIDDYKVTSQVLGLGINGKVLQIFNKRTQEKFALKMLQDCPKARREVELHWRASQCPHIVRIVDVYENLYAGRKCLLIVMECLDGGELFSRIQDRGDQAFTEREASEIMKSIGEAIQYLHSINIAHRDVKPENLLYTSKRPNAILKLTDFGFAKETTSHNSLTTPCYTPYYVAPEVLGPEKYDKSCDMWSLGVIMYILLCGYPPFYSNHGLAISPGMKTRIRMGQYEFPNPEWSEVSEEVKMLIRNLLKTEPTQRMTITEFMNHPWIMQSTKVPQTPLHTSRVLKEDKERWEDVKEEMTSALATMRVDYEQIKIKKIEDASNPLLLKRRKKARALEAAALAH
Chain of Serine/threonine-protein kinase MARK1 (Homo sapiens) (Q9P0L2 whole entry, looked up): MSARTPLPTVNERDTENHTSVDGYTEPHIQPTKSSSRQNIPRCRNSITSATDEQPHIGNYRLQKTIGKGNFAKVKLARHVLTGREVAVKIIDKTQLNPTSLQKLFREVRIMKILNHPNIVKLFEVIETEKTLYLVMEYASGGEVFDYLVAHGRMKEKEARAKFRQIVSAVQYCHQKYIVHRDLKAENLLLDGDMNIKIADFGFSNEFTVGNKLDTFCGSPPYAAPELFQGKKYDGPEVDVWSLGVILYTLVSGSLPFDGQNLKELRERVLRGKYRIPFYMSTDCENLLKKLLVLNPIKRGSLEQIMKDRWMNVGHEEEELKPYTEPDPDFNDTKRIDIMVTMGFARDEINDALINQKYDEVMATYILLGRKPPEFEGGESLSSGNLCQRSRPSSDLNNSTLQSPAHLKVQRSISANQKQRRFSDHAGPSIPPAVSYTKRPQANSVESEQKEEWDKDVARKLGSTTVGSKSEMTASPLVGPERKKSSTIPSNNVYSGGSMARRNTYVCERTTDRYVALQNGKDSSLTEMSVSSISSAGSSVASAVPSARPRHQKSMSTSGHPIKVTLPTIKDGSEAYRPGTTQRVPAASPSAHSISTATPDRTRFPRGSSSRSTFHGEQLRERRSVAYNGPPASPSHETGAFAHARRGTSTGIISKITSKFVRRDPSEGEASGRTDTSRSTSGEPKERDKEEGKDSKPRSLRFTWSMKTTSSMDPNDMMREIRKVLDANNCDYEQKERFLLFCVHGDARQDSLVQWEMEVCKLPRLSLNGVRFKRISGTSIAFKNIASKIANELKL
Chain of Maternal embryonic leucine zipper kinase (Homo sapiens) (Q14680 whole entry, looked up): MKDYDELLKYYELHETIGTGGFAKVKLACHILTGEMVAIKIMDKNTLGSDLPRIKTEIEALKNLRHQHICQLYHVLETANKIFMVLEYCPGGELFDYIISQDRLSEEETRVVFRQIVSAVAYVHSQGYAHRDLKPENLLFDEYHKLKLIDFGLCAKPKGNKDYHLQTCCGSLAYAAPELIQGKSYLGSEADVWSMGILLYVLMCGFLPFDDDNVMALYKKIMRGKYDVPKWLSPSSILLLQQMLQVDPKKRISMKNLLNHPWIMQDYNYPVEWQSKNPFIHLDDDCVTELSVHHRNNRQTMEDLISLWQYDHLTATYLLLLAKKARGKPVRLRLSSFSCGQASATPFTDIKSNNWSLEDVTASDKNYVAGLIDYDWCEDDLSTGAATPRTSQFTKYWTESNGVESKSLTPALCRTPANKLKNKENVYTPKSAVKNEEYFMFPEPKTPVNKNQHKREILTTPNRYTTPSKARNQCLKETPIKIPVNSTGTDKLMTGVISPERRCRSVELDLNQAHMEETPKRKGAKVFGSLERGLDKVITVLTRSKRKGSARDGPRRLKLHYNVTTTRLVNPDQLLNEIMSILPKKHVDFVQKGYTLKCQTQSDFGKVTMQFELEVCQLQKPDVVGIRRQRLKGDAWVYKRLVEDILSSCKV
Chain of MAP kinase-activated protein kinase 3 (Homo sapiens) (Q16644 whole entry, looked up): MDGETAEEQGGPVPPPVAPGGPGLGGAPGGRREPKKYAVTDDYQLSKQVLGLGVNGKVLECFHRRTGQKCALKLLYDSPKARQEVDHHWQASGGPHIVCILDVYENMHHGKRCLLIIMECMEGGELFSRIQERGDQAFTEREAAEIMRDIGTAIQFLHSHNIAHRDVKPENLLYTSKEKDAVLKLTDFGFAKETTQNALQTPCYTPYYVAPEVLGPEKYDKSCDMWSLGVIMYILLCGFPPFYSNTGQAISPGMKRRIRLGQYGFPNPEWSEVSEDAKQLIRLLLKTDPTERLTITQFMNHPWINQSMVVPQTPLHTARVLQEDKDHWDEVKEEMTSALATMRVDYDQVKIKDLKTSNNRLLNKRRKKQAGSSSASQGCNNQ

| Compound | residual activity [1] [%] | residual activity [2] [%] | residual activity [3] [%] | residual activity [4] [%] | residual activity [5] [%] | residual activity [6] [%] | residual activity [7] [%] | residual activity [8] [%] | residual activity [9] [%] | residual activity [10] [%] | residual activity [11] [%] | residual activity [12] [%] | residual activity [13] [%] | residual activity [14] [%] | residual activity [15] [%] | residual activity [16] [%] | residual activity [17] [%] | residual activity [18] [%] | residual activity [19] [%] | residual activity [20] [%] |
| --- | --- | --- | --- | --- | --- | --- | --- | --- | --- | --- | --- | --- | --- | --- | --- | --- | --- | --- | --- | --- |
| Oc1n[nH]c2nnc(-c3c(-c4ccccc4)nn4ccccc34)cc12 | 90 | 86 | 75 | 76 | 104 | 109 | 53 | 36 | 105 | 92 | 126 | 89 | 95 | 101 | 84 | 52 | 89 | 48 | 94 | 79 |
| CC(=O)O/N=C1\C(=C2\C(=O)Nc3cc(Br)ccc32)Nc2ccccc21 | 93 | 90 | 77 | 39 | 98 | 113 | 69 | 52 | 103 | 86 | 96 | 76 | 83 | 105 | 90 | 71 | 55 | 16 | 93 | 101 |
| Ic1cccc(CSc2nnc(-c3ccncc3)o2)c1 | 67 | 82 | 4 | 5 | 69 | 77 | 24 | 13 | 98 | 95 | 100 | 77 | 70 | 94 | 84 | 68 | 90 | 88 | 123 | 87 |
| O=C1NC(=O)c2c1c1c3ccccc3[nH]c1c1[nH]c3cc(Br)ccc3c21 | 93 | 89 | 67 | 34 | 75 | 98 | 87 | 82 | 109 | 90 | 94 | 87 | 87 | 86 | 27 | 37 | 85 | 31 | 87 | 88 |
| CC(C)n1cnc2c(NCc3ccccc3)nc(NCCCO)nc21 | 90 | 80 | 81 | 81 | 103 | 110 | 86 | 77 | 108 | 100 | 94 | 74 | 91 | 75 | 93 | 74 | 97 | 73 | 86 | 83 |
| O=C1Nc2cc(Br)ccc2/C1=C1/Nc2ccccc2/C1=N\O | 90 | 91 | 21 | 19 | 71 | 107 | 34 | 48 | 91 | 70 | 87 | 65 | 80 | 93 | 25 | 32 | 21 | 10 | 141 | 103 |
| Oc1ccc(-c2nc(-c3ccc(F)cc3)c(-c3ccncc3)[nH]2)cc1 | 105 | 102 | 95 | 97 | 90 | 104 | 92 | 46 | 91 | 49 | 12 | -1 | 80 | 57 | 111 | 80 | 54 | 12 | 116 | 103 |
| CO[C@H]1[C@@H](OC)C[C@H](C)[C@@H](OC)C2=CC(=O)C=C(NC(=O)/C(C)=C/C=C/[C@H](OC)[C@@H](OC(N)=O)/C(C)=C/[C@@H]1C)C2=O | 85 | 81 | 92 | 82 | 102 | 95 | 60 | 63 | 95 | 92 | 72 | 99 | 92 | 88 | 98 | 90 | 92 | 99 | 114 | 92 |
| COc1cccc(-c2cc(=O)c3ccccc3o2)c1N | 78 | 97 | 87 | 85 | 103 | 111 | 109 | 113 | 98 | 96 | 138 | 77 | 106 | 84 | 107 | 77 | 111 | 96 | 118 | 96 |
| COc1cc2ncnc(Nc3ccc(Oc4ccccc4)cc3)c2cc1OC | 108 | 127 | 83 | 81 | 89 | 38 | 76 | 129 | 99 | 89 | 79 | 83 | 87 | 81 | 72 | 91 | 18 | 4 | 103 | 134 |
| O=C1NC(=O)c2cc(Nc3ccc(F)cc3)c(Nc3ccc(F)cc3)cc21 | 93 | 69 | 82 | 75 | 109 | 122 | 89 | 76 | 83 | 71 | 72 | 58 | 98 | 97 | 55 | 70 | 86 | 75 | 100 | 111 |
| COc1cc2ncnc(N3CCN(C(=O)Nc4ccc(Oc5ccccc5)cc4)CC3)c2cc1OC | 110 | 117 | 86 | 78 | 115 | 94 | 81 | 101 | 95 | 88 | 87 | 81 | 144 | 111 | 77 | 97 | 87 | 91 | – | – |
| COc1cc2ncnc(Nc3ccc(O)c(Br)c3)c2cc1OC | 106 | 106 | 70 | 54 | 119 | 80 | 73 | 28 | 83 | 47 | 88 | 27 | 119 | 94 | 71 | 37 | 45 | 11 | 82 | 84 |
| O=C1c2ccccc2-[n+]2ccc3c([nH]c4ccccc43)c21 | 98 | 89 | 80 | 77 | 97 | 110 | 85 | 67 | 99 | 87 | 109 | 92 | 91 | 97 | 95 | 79 | 91 | 83 | 100 | 86 |
| COc1ccc(C(=O)Nc2sc3c(c2C(N)=O)CCCC3)cc1OC | 88 | 79 | 81 | 81 | 120 | 101 | 78 | 78 | 95 | 92 | 80 | 120 | 90 | 73 | 80 | 66 | 90 | 96 | 92 | 85 |
| Cn1cnc2cc3c(Nc4cccc(Br)c4)ncnc3cc21 | 94 | 87 | 102 | 94 | 91 | 88 | 92 | 103 | 103 | 75 | 83 | 74 | 96 | 74 | 74 | 94 | 64 | 40 | 105 | 87 |
| CNc1cc2c(Nc3cccc(Br)c3)ncnc2cn1 | 112 | 99 | 88 | 73 | 84 | 53 | 109 | 112 | 92 | 87 | 72 | 79 | 100 | 93 | 55 | 49 | 68 | 53 | 98 | 101 |
| COc1ccc(S(=O)(=O)N(CCO)c2ccccc2CN(C)C/C=C/c2ccc(Cl)cc2)cc1 | 73 | 84 | 83 | 77 | 97 | 79 | 90 | 63 | 98 | 97 | 99 | 74 | 101 | 73 | 97 | 41 | 99 | 92 | 119 | 113 |
| O=C(Nc1cccc(Nc2cc(Nc3cccc(C(F)(F)F)c3)ncn2)c1)C1CC1 | 71 | 91 | 83 | 79 | 78 | 88 | 89 | 89 | 105 | 97 | 76 | 66 | 104 | 106 | 75 | 81 | 79 | 36 | 92 | 115 |
| N#C/C(=C(\N)Sc1ccc(N)cc1)c1ccccc1C(F)(F)F | 69 | 88 | 72 | 54 | 104 | 101 | 67 | 62 | 106 | 91 | 93 | 83 | 88 | 96 | 95 | 75 | 93 | 89 | 107 | 94 |
| c1ccc2c(-c3ccncc3)c[nH]c2c1 | 94 | 101 | 81 | 77 | 87 | 75 | 91 | 76 | 85 | 43 | 77 | 93 | 101 | 94 | 72 | 66 | 74 | 60 | – | – |
| Nc1nc(Nc2ccc(S(N)(=O)=O)cc2)nn1C(=S)Nc1c(F)cccc1F | 9 | 41 | -1 | 0 | 16 | 6 | 17 | 24 | 18 | 2 | 26 | 20 | 65 | 16 | 79 | 29 | -1 | -1 | 28 | 24 |
| O=c1c2ccccc2[nH]c(=S)n1CCN1CCC(=C(c2ccc(F)cc2)c2ccc(F)cc2)CC1 | 89 | 86 | 100 | 87 | 98 | 92 | 86 | 86 | 88 | 65 | 107 | 93 | 82 | 90 | 73 | 86 | 92 | 101 | 107 | 103 |
| CC#CC(=O)Nc1cc2c(Nc3ccc(F)c(Cl)c3)ncnc2cn1 | 92 | 96 | 87 | 83 | 111 | 103 | 76 | 99 | 96 | 91 | 77 | 140 | 97 | 90 | 73 | 110 | 98 | 100 | 98 | 87 |
| O=c1cc(-c2cccc3c2Sc2ccccc2S3)oc(N2CCOCC2)c1 | 85 | 79 | 104 | 96 | 111 | 104 | 93 | 90 | 111 | 100 | 113 | 78 | 106 | 82 | 114 | 69 | 103 | 96 | 110 | 112 |
| Cc1nc2cc3nc(-c4cccs4)cnc3cc2n1C | 114 | 100 | 107 | 100 | 120 | 91 | 89 | 67 | 112 | 98 | 75 | 149 | 109 | 110 | 82 | 105 | 86 | 44 | 116 | 102 |
| Cc1ccc(S(=O)(=O)/C=C/C#N)cc1 | 74 | 85 | 90 | 89 | 105 | 95 | 96 | 100 | 111 | 104 | 124 | 94 | 93 | 77 | 95 | 85 | 97 | 97 | 86 | 95 |
